Source: PubChem BioAssay (Tox21)
Results filed as inconclusive are left out. A call without a number means that no potency is given here. The source made the active and inactive calls. The call rests on the fitted dose curve; in most records, active means well fitted cell-killing curve with a large enough effect in the repeat runs; inconclusive means weak or mixed curves, or effect the other way; inactive means no such curve, though single readings can be large or run the other way.

Assay: qHTS assay to identify small molecule antagonists of the sonic hedgehog signaling (Shh) pathway - cell viability counter screen (AID 1259367); further: nearly all actives have a fitted effect of over 55% in size
Conditions: NIH/3T3 Gli1-Luc viability, CellTiter-Fluor, 24 h; series mostly up to 92.4 µM
Source text: National Center for Advancing Translational Sciences [NCATS]
NIH Chemical Genomics Center [NCGC]
U.S. Environmental Protection Agency [EPA]
National Institutes of Environmental Health Sciences [NIEHS]
National Toxicology Program [NTP]
U.S. Food and Drug Administration [FDA]
The sonic hedgehog (Shh) pathway is essential for normal embryonic development. Dysregulation of the Shh pathway can cause severe developmental defects in organs. Therefore chemicals that interfere with the pathway are potential developmental toxicants. A cell line designated 3T3Gli1-Luc (DMB/OARSA/CFSAN/FDA, Laurel, MD), a NIH/3T3 derived clone containing stably integrated Gli1-Luc reporter is used to detect chemical interference of the Shh pathway, by changes in the expression of the firefly Luc gene under the control of the Gli1 transcriptional response element. This cell line was used to screen Tox21 libraries for identifying and prioritizing the potential developmental toxicants that interfere Shh pathway. Conditioned medium-stimulated mode was used to screen for chemicals inhibiting Shh signaling. The cytotoxicity of the compounds was tested in parallel by measuring the cell viability using CellTiter-Fluor assay system (Promega, Madison, WI) in the same wells.
Tox21 Assay Protocol Summary:
3T3 Gli1-Luc cells were dispensed at 2,000 per well in 5uL of culture medium into white solid bottom 1536-well plates (Greiner Bio-One, Monroe, NC) using a Multidrop Combi (Thermo Scientific, Waltham, MA) dispenser. The assay plates were incubated at 37 C and 5% CO2 for 4hr, and then 23nL of compounds dissolved in DMSO and positive control were transferred using a Pintool station (Wako, San Diego, CA). The compound transfer was followed by the addition of 1ul conditioned medium or assay buffer using two separate tips of Flying Reagent Dispenser (FRD, Aurora Discovery, San Diego, CA). The assay plates were incubated at 37C and 5% CO2 for 24hr. For viability read, after 23hr of compound treatment, 1uL of CellTiter-Fluor reagent (Promega Corporation, Madison, WI) was added to each well of the assay plates using Flying Reagent Dispenser (FRD, Aurora Discovery, San Diego, CA) and incubated the assay plates at 37C for 1hr. The fluorescence signal was quantified using a ViewLux plate reader (Perkin Elmer, Shelton, CT).
Potency means the concentration at half of the fitted maximal effect.

Row | SMILES | Potency
1 | OC(CCN1CCCCC1)(c1ccccc1)C1CCCCC1 (stereo not given) | inactive
2 | CCC(=O)OC(C)(C)C1CC=C(C)CC1 (stereo not given) | inactive
3 | CC(C(=O)O)c1ccc(C(=O)c2ccccc2)s1 (stereo not given) | inactive
4 | CCCOc1ccc2nc(NC(=O)OC)[nH]c2c1 | inactive
5 | Cc1cc(CC(=O)O)c(C)n1-c1ccc(Cl)cc1 | inactive
6 | CN(C)CCCNCCCN | inactive
7 | COCCCCCCCCOCCC[Si](C)(O[Si](C)(C)C)O[Si](C)(C)C | inactive
8 | CC(=O)Nc1ccc(/C=N/NC(N)=S)cc1 | inactive
9 | CCN(CC)C(C)=O | inactive
10 | COC(=O)CSc1cc(N=c2sc(=O)n3n2CCCC3)c(F)cc1Cl | inactive
11 | CC(=O)O[C@H]1C[C@@H]2CC[C@@H]3[C@H](CC[C@@]4(C)[C@H]3C[C@H]([N+]3(C)CCCCC3)[C@@H]4OC(C)=O)[C@@]2(C)C[C@@H]1N1CCCCC1 | inactive
12 | C=CC[N+]1([C@H]2C[C@H]3[C@@H]4CC[C@H]5C[C@H](OC(C)=O)[C@@H](N6CCCCC6)C[C@]5(C)[C@H]4CC[C@]3(C)[C@H]2OC(=O)CC)CCCCC1 | inactive
13 | COc1cc(C(C)(C)C)c(O)c(C(C)(C)C)c1 | inactive
14 | O=C1Nc2cc(Cl)ccc2Oc2ccccc21 | inactive
15 | Cc1ccccc1N=Nc1ccc(N=Nc2c(O)ccc3ccccc23)c(C)c1 | inactive
16 | NCc1ccccc1 | inactive
17 | Nc1nc(N)c(-c2ccccc2)s1 | inactive
18 | Cc1cc(NC(=O)C(=O)O)cc(C)c1Oc1ccc(O)c2c1CCC2 | inactive
19 | CCCCCCCCCCCCCCCBr | inactive
20 | CC1(C)CCC(C)(C)c2cc(NC(=O)c3ccc(C(=O)O)cc3)ccc21 | inactive

Row | SMILES | Potency
21 | CCCc1ccccc1 | inactive
22 | Cc1nc2ccccc2n1Cc1ccc(Cl)cc1 | inactive
23 | N#CCc1cccc(C(F)(F)F)c1 | inactive
24 | CC(=O)NCCCS(=O)(=O)O | inactive
25 | Cn1sccc1=O | 27.3 µM (active)
26 | O=CNc1ccccc1 | inactive
27 | O=[N+]([O-])c1cccc(Cl)c1Cl | inactive
28 | SC1CCCC1 | inactive
29 | COC(Cc1ccccc1)OC | inactive
30 | CC1=CCC(C(C)C)C=C1 (stereo not given) | inactive
31 | CC(=O)OC/C=C/c1ccccc1 | inactive
32 | CC(C)CC=O | inactive
33 | COC(=O)C(C)=O | inactive
34 | CCOc1ccc2[nH]cc(C(=O)NCc3ccccc3)c(=O)c2n1 | inactive
35 | CCCCC(CC)(CO)CO | inactive
36 | COCCO | inactive
37 | CC(=O)O[C@@H]1C(=O)O[C@@H]2[C@H]1OC(=O)[C@@H]2OC(C)=O | inactive
38 | CC[C@H](C)[C@H](N)C(=O)O | inactive
39 | CCN(CC)CCc1nc(-c2ccccc2)no1 | inactive
40 | CC(=O)/C=C/C1C(C)=CCCC1(C)C (stereo not given) | inactive
